BJeLR viability = MLPCN primary cell-based screen for lethality selective to Ras in HRASV12 cells; BJeLR (HRASV12) viability, CellTiter-Glo ATP luminescence, 48 h; inhibition, % (concentration not given with the values); hit rate 0.17% among 300,000; AID 1554, 2009; in the data active means inhibition above about 50%
3CLpro inhibitor = SARS-CoV 3CLpro protease inhibitors, primary screen, biochemical, quenched FRET; AID 1706, 2009; recombinant SARS-CoV 3CLpro, quenched FRET peptide cleavage; inhibition, % at 6 µM; hit rate 0.14% among 290,000; in the data active means inhibition above about 12%
MazF activator = activators of E. coli MazEF toxin-antitoxin RNase, primary screen, biochemical, fluorescence, uHTS; hit rate 0.32% among 350,000; FAM/BHQ RNA-DNA oligo cleavage fluorescence, 5 h; activation, % at 20 µM; in the data active means activation above about 50%
Target sequence (P0AE70 whole entry, looked up): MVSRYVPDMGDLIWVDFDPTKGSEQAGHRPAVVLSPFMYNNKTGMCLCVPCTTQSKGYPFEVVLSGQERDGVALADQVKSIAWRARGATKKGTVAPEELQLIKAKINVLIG
VHR inh abs = VHR1 phosphatase inhibitors, primary screen, biochemical, absorbance, uHTS. Dual specificity protein phosphatase 3 (Homo sapiens), P51452. recombinant VHR phosphatase, pNPP absorbance. inhibition, % at 13.3 µM. hit rate 0.52% among 290,000. AID 1654, 2009; in the data active means inhibition above about 50%
Target sequence (P51452 whole entry, looked up): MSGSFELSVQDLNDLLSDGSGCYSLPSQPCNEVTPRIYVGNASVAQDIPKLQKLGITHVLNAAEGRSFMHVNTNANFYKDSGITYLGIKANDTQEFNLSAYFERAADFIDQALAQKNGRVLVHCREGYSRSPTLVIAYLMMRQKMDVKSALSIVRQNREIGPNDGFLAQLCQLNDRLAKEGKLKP
CCHF vOTU inh-1 = CCHFV vOTU protease inhibitors, primary screen, biochemical, Pep-AMC substrate, fluorescence | Crimean-Congo hemorrhagic fever virus L polyprotein viral ovarian tumor (vOTU) protease … | inhibition, % at 11.5 µM | hit rate 0.55% among 370,000 | AID 651958, 2012; further: 0% = vehicle wells with enzyme and 100% = no enzyme wells
CCHF vOTU inh-2 = CCHFV vOTU protease inhibitors, confirmation, biochemical, Pep-AMC substrate, fluorescence; shares compounds with CCHF vOTU inh-1; Recombinant CCHFV vOTU; inhibition, % at 11.5 µM; hit rate 17% among 1,900; AID 686976, 2013
An asterisk follows results filed as active; x = no result shown. A selection: hits, their analogues and other compounds. The true share with any hit is near 1.4%. Unless noted, no stated cut-off is given here; in the data, active means inhibition above about 30%; inactive means the rest.

SMILES	BJeLR viability	3CLpro inhibitor	MazF activator	VHR inh abs	CCHF vOTU inh-1	CCHF vOTU inh-2
CC(C)C[C@@H](COCc1cccc(C(F)(F)F)c1)N1CCN(C(=O)c2ccc(C(F)(F)F)cc2)CCC1=O	x	x	x	x	38.5*	16.2
CN(C)c1ccc(C=c2c3cc([N+](=O)[O-])ccc3n3c2cc(-c2ccccc2)[n+]3C)cc1	x	x	-6.1	x	39.6*	11.3
CCCCCCCCN1C(=O)[C@H](CC(=O)NCc2ccccc2)C[C@@]2(C(=O)OC)CC(C)(C)CC=C12	x	x	x	x	12.7	x
CCCCCCCCN1C(=O)[C@@H](CC(=O)N2CCOCC2)C[C@@]2(C(=O)OC)C1=C[C@H](C(C)(C)C)O[C@@H]2C	x	x	x	x	30.8*	28.0
COc1c2c(cc3c1c(=O)c1ccccc1n3C)OCO2	x	x	x	x	-57.0	x
Cc1nnc(N/N=C\c2ccc(-c3ccccc3[N+](=O)[O-])o2)n1N	-10.0	3.9	-7.8	-7.4	101.2*	6.8
c1ccc(Cn2ncc3ccccc32)cc1	-10.2	2.0	7.3	33.4	-5.2	x
CCSc1nnc(NC(=O)C2(C)Cc3ccccc3C(=O)O2)s1 (stereo not drawn)	0.6	-2.2	-6.8	6.4	-2.4	x
O=C(Nc1scc(-c2ccc(F)cc2)c1C(=O)O)c1ccco1	-4.3	6.9	-3.5	8.2	31.3*	-6.4
COc1ccc(Nc2ccc(C(=O)O)cc2[N+](=O)[O-])cc1	1.2	9.5	0.0	25.5	-3.6	x
CCOC(=O)CCCCCC(=O)Nc1ccc2c(c1)C(=O)N([C@H](C)CO)C[C@H](C)[C@@H](CN(C)C(=O)Nc1ccccc1)OCCCC[C@@H](C)O2	x	x	-0.4	x	38.1*	-11.5
O=C(NCC1COc2ccccc2O1)c1ccc(NC(=O)c2cccc(F)c2)cc1 (stereo not drawn)	x	x	x	x	-1.1	x
Cc1cc(/C=C2\C(=O)NC(=O)N(c3ccc(Cl)cc3)C2=O)c(C)n1C	1.6	5.0	35.0	0.8	-1.6	x
CC1=NOC2(C1)N(C)c1ccccc1C2(C)C (stereo not drawn)	5.7	4.2	3.0	6.4	-8.0	x
CCOc1cc(/C=N/NC(=O)CN2CCCCC2)ccc1OCc1ccccc1	8.7	4.0	-1.7	21.4	6.8	x
COC(=O)[C@]12C[C@H](CC(=O)NCCC(C)C)C(=O)N(CCC3=CCCCC3)C1=C[C@H](C(C)(C)C)O[C@@H]2C	x	x	x	x	30.2*	5.0
CC1(OC(=O)C2CCCC2)C(=O)C=C2C=C(c3ccsc3)N(C(CO)CO)C=C2C1=O (stereo not drawn)	7.1	x	-9.9	7.3	31.5*	-1.6
Cc1ccsc1/C=N\Nc1cn[nH]c(=O)c1Cl	1.5	2.7	6.7	-4.6	29.7*	2.9
CCCCCCCCN1C(=O)[C@H](CC(=O)NCCc2ccccc2OC)C[C@@]2(C(=O)OC)CCCCC=C12	x	x	x	x	46.6*	9.7
Cc1ccc(-n2c(C)cc(/C=C3\NC(=O)NC3=O)c2C)c(C)c1	-6.4	3.5	0.5	-17.0	32.8*	-2.2
CCn1cc(C(=O)N2CCN(c3ccc(F)cc3)CC2)c(=O)c2ccc(C)nc21	x	x	x	x	-0.6	x
CCOc1cc(/C=N/Nc2nnc(C)n2N)ccc1O	-4.5	-4.0	5.7	-5.3	116.7*	5.2
Cc1cc(C)c(NC(=O)CNC(=O)COC(=O)C2CCN(c3ccc(C(F)(F)F)cn3)CC2)c(C)c1	13.4	1.3	1.8	2.5	33.9*	1.6
CC(C)C(=O)OCCCN1CCC2(CCC(c3ccccc3)CC2)C1=O (stereo not drawn)	x	x	x	x	11.3	x
Cc1ccc(S(=O)(=O)Nc2ccccc2-c2ccccc2NS(=O)(=O)c2ccc(C)cc2)cc1	4.0	14.0*	3.5	1.3	30.4*	13.2
SMILES	BJeLR viability	3CLpro inhibitor	MazF activator	VHR inh abs	CCHF vOTU inh-1	CCHF vOTU inh-2
CCCCCCCCN1C(=O)[C@H](CC(=O)NCCc2ccccc2OC)C[C@@]2(C(=O)OCC)CCC=C12	x	x	x	x	29.3	x
CCOCCCNC1=C(Cl)C(=O)c2ccccc2C1=O	-7.1	0.9	3.2	0.0	46.5*	59.6*
Cc1ccc(CNC(=O)C2CCN(c3nn4c(=O)cc(C)nc4s3)CC2)cc1	-2.2	2.4	-5.4	-17.2	4.2	x
Cc1cnc(C2OCCO2)c2cccc(N)c12	x	x	5.6	x	38.0*	64.8*
Cc1[nH]c2ccccc2c1/C=N/NC(N)=S	13.6	-13.7	14.6	1.4	9.5	x
CN(C)CCNC(=O)c1sc2nc(-c3ccccc3)cc(C(F)(F)F)c2c1N	3.5	-1.9	30.6	16.5	10.3	x
COC(=O)[C@H]1C[C@@]2(N3CCCCC3)c3ccccc3N[C@H]2N1S(=O)(=O)c1ccc(C)cc1	x	x	x	x	3.8	x
Cc1cc(C)cc(N(CC(=O)NC2CCC(C)CC2)S(=O)(=O)c2ccccc2)c1 (stereo not drawn)	x	x	x	x	10.5	x
CCOC(=O)CC[C@@]1(C(=O)OCC)C[C@@H](CC(=O)N2CCCC2)C(=O)N2CCCC=C21	x	x	x	x	-1.3	x
C=C1c2nc3ccccc3n2C=C(c2ccc(C)cc2)N1c1ccccc1	x	x	-3.3	x	34.7*	-2.3
CC(C)(C)OC(=O)NCCCC[C@H](NC(=O)c1[nH]cnc1C(=O)N[C@@H](Cc1ccccc1)C(=O)OCc1ccccc1)C(=O)OC(C)(C)C	x	x	-3.4	x	31.2*	12.6
O=C(C1CCCN1S(=O)(=O)c1ccc(Br)s1)N1CCc2ccccc2C1 (stereo not drawn)	x	x	x	x	-7.4	x
CCc1cc(C(=O)O)c(NC(=O)/C=C/c2ccc(OC)cc2)s1	-12.9	7.6	-0.7	9.0	3.6	x
CN1OC[C@@H]2CN(C(=S)NCCc3ccccc3)[C@H](c3ccccc3Br)C[C@@H]21	x	x	x	x	-0.7	x
Cc1cc(C)c(S(=O)(=O)N2CCN(C(=O)c3cc(=O)[nH]c4ccccc34)CC2)c(C)c1	x	x	5.7	x	-7.2	x
COc1ccc(NC(=O)C(=O)N/N=C(\C)CC(=O)Nc2cc(C)ccn2)c(OC)c1	-1.4	-0.7	0.6	9.3	-11.0	x
Cc1cc(OCc2cc(C(=O)N(C)Cc3nonc3C)no2)cc(C)c1Cl	2.9	4.0	-8.0	-9.7	31.2*	1.3
O=C1Cc2ccccc2C(=O)N1Cc1ccccc1	x	1.0	2.9	15.8	93.0*	90.6*
CC(O)(c1ccc(F)c(F)c1)c1nc(-c2cccc(C(F)(F)F)c2)cs1 (stereo not drawn)	x	x	x	x	39.4*	5.4
CC1COCC(C)N1C1=C(Cl)C(=O)c2ccccc2C1=O (stereo not drawn)	x	x	4.5	x	86.8*	89.7*
COc1ccccc1C(CCNCc1ccc(N(C)C)cc1)c1ccc(OC(C)C)cc1 (stereo not drawn)	13.4	1.5	1.8	x	32.8*	-12.5
COCCCN1C(=O)[C@H](CC(=O)NCc2ccc(C)o2)[C@]2(C(=O)OC)CCCCC=C12	x	x	x	x	6.7	x
CN(C)c1ccc(C=c2c3ccccc3n3c2cc(-c2ccccc2)[n+]3C)cc1	x	x	-28.9	x	47.8*	1.0
CCCc1nc2c(=O)n(C)c(=O)nc-2n(C)n1	x	-2.5	3.3	x	113.2*	93.5*
Cc1cccc(Cn2c(C(=O)OC(C)C)cc3c2ccn3C)c1	13.2	3.1	-6.9	7.6	35.0*	18.4
C=CCN1[C@H](C)COc2cc(N3CCSCC3)ccc2S1(=O)=O	x	x	x	x	-0.1	x
COC(=O)c1ccc(CN(C(=O)N2CCN(C)CC2)S(=O)(=O)c2ccc(C)cc2)cc1	-0.4	x	7.3	x	44.8*	-19.0

Screens (PubChem)
